Bioassay records deposited in PubChem by National Center for Advancing Translational Sciences (NCATS).
Rows were chosen to be rich in hits. Some 7.3% of all compounds tested hit in one or more screens of this group.
SMN2 splice up – qHTS Assay for Enhancers of SMN2 Splice Variant Expression. Potency, µM (top dose mostly 46.1 µM), inactives show top-dose activity change, positive = activation, actives largely listed as activators. HEK293 SMN2-luciferase splicing reporter, luminescence, 30-36 h. 210,000 compounds, 2.8% hits; note: % of control where 0% means no effect; nearly all actives have a fitted effect of over 55% in size
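HEK293 cells carry an SMN2 minigene-luciferase reporter in which exon 7 inclusion puts luciferase in frame. Cells were seeded at 2000 cells/well, attached for 10-12 hours, then exposed to compounds for 30-36 hours at 37C before ONE-Glo luminescence.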
Rab9 prom act – qHTS Assay for Rab9 Promoter Activators; 320,000 compounds, 2.8% hits; Potency, µM (doses to about 9.22 µM), inactives show top-dose activation, negative = inhibition, usual class: activators; Huh7 Rab9 promoter-luciferase reporter, luminescence, 24 h; note: % of control where 0% means no effect; nearly all actives have a fitted effect of over 60% in size
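Cells were plated at 1500 per well in reduced-serum medium with 10% FBS and left 2 h. Compound in DMSO was then added for 24 h at 37 °C. Reporter signal was read by luminescence after 10 min with luciferase detection reagent.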
ELG1 genotox – qHTS screen for small molecules that induce genotoxicity in human embryonic kidney (HEK293T) cells expressing luciferase-tagged ELG1; HEK293T ELG1-luciferase reporter, luminescence, 16 h; Potency, µM (highest dose often 46 µM), for inactives: at the top dose activity change, positive = activation, hits mostly activators; 330,000 compounds, 1.3% hits; AID 504466, 2011; note: % of control where 0% means no effect; nearly all actives have a fitted effect of over 60% in size
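Luminescence read-out: rising ELG1-luciferase signal, reflecting elevated ELG1 protein under genetic stress, flags genotoxic compounds. Cells were treated for 16 hr at 37 °C before ONE-Glo detection.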
KinaseGlo FLuc – Counterscreen for Luciferase (Kinase-Glo TM) Inhibition. Potency, µM (series often up to 38.3 µM), inactives show at the top dose activity change, negative = inhibition, most hits filed as inhibitors. 200,000 compounds, 0.28% hits. Kinase-Glo luciferase, ATP luminescence, 8 min. Luciferin 4-monooxygenase (Photuris pensylvanica), Q27757; note: % is set by controls: 0 for no effect and ±100 for the full control effect; nearly all actives have a fitted effect of over 60% in size
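Inhibition of Kinase-Glo luciferase light generation was assessed at 10 uM ATP in pH 7.2 imidazole buffer, with luminescence measured after eight minutes at ambient temperature.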
NPC1 prom act – qHTS Assay for NPC1 Promoter Activators; Huh7 NPC1 promoter luciferase reporter, 24 h; Potency, µM (top dose mostly 9.22 µM), inactives show top-dose activation, actives largely listed as activators; 320,000 compounds, 2.4% hits; AID 485313, 2010; note: % of control where 0% means no effect; nearly all actives have a fitted effect of over 60% in size
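Stable NPC1-promoter luciferase Huh7 line; cpd (DMSO) 24 h, 37 °C, 5% CO2; Amplite luciferase reagent 10 min RT; luminescence readout. qHTS format.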
FLuc counter – qHTS profiling assay for firefly luciferase inhibitor/activator using purifed enzyme and Km concentrations of substrates (counterscreen for miR-21 project); Potency, µM (series often up to 57.5 µM), for inactives: at the highest dose activity change, negative = inhibition, usual class: inhibitors; 360,000 compounds, 6.9% hits; AID 588342, 2011; purified FLuc, Km substrates, luminescence inhibition;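 note: plate controls were vehicle for no effect and reference inhibitor for full effect; nearly all actives have a fitted effect of over 55% in size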
Target sequence (P08659 whole entry, looked up): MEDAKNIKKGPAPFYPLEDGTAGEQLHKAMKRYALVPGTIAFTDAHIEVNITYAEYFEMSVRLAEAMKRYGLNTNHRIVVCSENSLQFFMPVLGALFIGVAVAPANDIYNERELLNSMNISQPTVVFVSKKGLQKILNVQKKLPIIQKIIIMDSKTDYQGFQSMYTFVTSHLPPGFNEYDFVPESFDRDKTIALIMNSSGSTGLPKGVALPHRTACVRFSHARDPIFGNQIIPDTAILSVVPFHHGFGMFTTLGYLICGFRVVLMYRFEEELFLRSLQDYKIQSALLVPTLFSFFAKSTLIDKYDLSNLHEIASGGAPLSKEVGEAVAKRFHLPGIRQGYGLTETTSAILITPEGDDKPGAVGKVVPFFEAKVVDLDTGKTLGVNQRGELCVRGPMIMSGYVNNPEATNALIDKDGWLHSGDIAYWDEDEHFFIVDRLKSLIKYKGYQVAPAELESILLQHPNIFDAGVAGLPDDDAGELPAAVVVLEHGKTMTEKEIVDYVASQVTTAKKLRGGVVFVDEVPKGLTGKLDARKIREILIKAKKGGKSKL
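Purified P. pyralis luciferase, 10 nM final, with Km-level 10 uM D-luciferin and 10 uM ATP in 50 mM Tris acetate pH 7.5, 10 mM Mg acetate, 0.01% Tween-20, 0.05% BSA; 6-point qHTS titration about 60 µM downward; luminescence read.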
An asterisk follows results filed as active; ? = inconclusive; / = no result given; [ ] = dose if it differs, or a comment. Calls come from the whole dose curve; as a rule, active = well fitted curve in the direction sought with a large enough effect; inconclusive = small, poorly fitted or top-dose-only effect, or another doubt; inactive = no such curve, though single readings can be large; an effect the other way counts as inactive or inconclusive. Potency is the fitted concentration of half-maximal effect.

SMILES	SMN2 splice up	Rab9 prom act	ELG1 genotox	KinaseGlo FLuc	NPC1 prom act	FLuc counter
COC(=O)c1c(NC(=O)CCCOc2ccc(C(C)(C)C)cc2)sc2c1C(C(=O)OC)CC2 (centres undefined)	-51.8%	/	/	/	/	?
Cc1ccnc(NC(=S)NC(=O)c2cccs2)c1	6.31µM*	0.794µM*	2.06µM*	-6.3%	1.58µM*	4.26µM*
COc1ccc(OCC(=O)Nc2nonc2NC(=O)COc2ccc(OC)cc2)cc1	13.5%	1.7%	1.8%	0.7%	1.1%	1.9µM*
CCN1CCOC(=O)C1CC(=O)Nc1cc(C)ccc1OC (centres undefined)	3.4%	/	/	/	/	-5.2%
Cc1ccc(-n2cc(CNCC3CC(=O)N(C4CC4)C3)c(-c3cccc(C)c3)n2)cc1 (centres undefined)	/	9.1%	-4.0%	/	-4.7%	21.3µM*
Cc1ccc(NC(=O)Nc2ccc3c(c2)nc(C)n3C)cc1	/	0.501µM*	?	0.0%	1.41µM*	3.01µM*
COCCNc1nc2c(c(=O)n(C)c(=O)n2C)n1Cc1c(F)cccc1Cl	-12.1%	/	/	/	/	0.2%
COc1cc(C2Nc3ccc4ncccc4c3C3=C2C(=O)CC(C)(C)C3)cc(OC)c1O (centres undefined)	28.2µM*	-11.1%	?	-4.6%	-1.0%	-1.9%
C[C@@]12C(=O)OC(=O)[C@]1(C)[C@H]1CC[C@@H]2O1	-50.0%[20.6 µM]	/	/	-2.9%[17.1 µM]	/	/
O=C(Cc1ccccc1)N/N=C/c1ccc2cccc(O)c2n1	/	-3.1%	0.0%	-1.2%	-0.1%	19µM*
CCOC(=O)N1CCN(C(=O)CSc2nc(-c3cccc(C)c3)ns2)CC1	-0.5%	-6.6%	-0.2%	-3.7%	-0.7%	16.9µM*
CC(C)c1ccc(CNc2ncccn2)cc1	/	?	?	/	?	13.5µM*
CCn1nc(C)c(CNC(=O)Nc2ccc3c(c2)OCO3)c1C	?	?	?	-2.7%	?	23.9µM*
Cc1ccccc1-c1nc2cc(N)ccc2o1	6.31µM*	0.355µM*	?	-10.5%	0.891µM*	2.39µM*
Cc1cc(C(=O)COc2cccnc2[N+](=O)[O-])c(C)n1-c1ccccc1	-42.6%	-2.5%	7.2%	-4.3%	2.5%	2.69µM*
O=C(NCCCn1ccnc1)/C(=C/c1ccc(Cl)cc1)NC(=O)c1ccccc1	/	1.0%	-3.7%	/	-2.7%	0.8%
O=C(O)c1cccc(NC(=O)c2cn(-c3ccccc3)nc2-c2cccc(Br)c2)c1	/	-4.9%	-0.1%	/	1.4%	?
Cc1cccc(Cn2cc(C(=O)c3ccccc3)c(=O)c3cc4c(cc32)OCO4)c1	6.7%	/	/	/	/	-3.0%
COc1ccc(C(=O)Nc2cc(C)on2)cc1OC	/	1.8%	16.0%	/	-2.6%	-6.1%
CC(C)CNC(=O)C1=CC(c2ccc3c(c2)OCO3)=NS(=O)(=O)N1C	/	/	/	/	/	0.9%
O=C(Nc1ccsc1C(=O)N1CCCCCC1)c1ccccc1	-16.4%	5.0%	-4.0%	-3.7%	-1.0%	4.9%
Cc1cc(N2CCN(c3ccc(F)cc3)CC2)n2nc(-c3ccc(Cl)cc3)nc2n1	10.6%	/	/	/	/	-2.5%
Cc1ccccc1Cn1c(SCc2ccc(C(=O)NC(C)c3ccccc3)cc2)nc2ccncc21 (centres undefined)	-14.5%	/	/	/	/	-10.4%
CSc1nnc(N2C(=O)C(O)=C(C(=O)c3ccc(C)o3)C2c2ccc(C)cc2)s1 (centres undefined)	/	0.794µM*	1.3µM*	/	0.631µM*	?
COc1cccc(C(=O)Nc2cc3c(cc2Cl)OCCCO3)c1	10µM*	1.78µM*	?	-6.0%	3.16µM*	3.01µM*
SMILES	SMN2 splice up	Rab9 prom act	ELG1 genotox	KinaseGlo FLuc	NPC1 prom act	FLuc counter
Cc1cccc(Oc2coc3cc(OCC(=O)NC4CCCCC4)ccc3c2=O)c1	-14.9%	/	/	/	/	-9.5%
CCC(CC)c1nnc(NC(=O)c2ccco2)s1	/	3.5%	10.8%	-2.4%	-4.2%	-27.0%
O=C(NNS(=O)(=O)c1ccc([N+](=O)[O-])cc1)C(=O)Nc1cccc(C(=O)O)c1	/	11.0%	4.1%	/	1.3%	16.9µM*
Cc1ccc2occ(-c3cc(-c4ccc(F)cc4)nc4c3COc3ccc(F)cc3-4)c(=O)c2c1	-3.3%	/	/	/	/	-1.8%
Cc1ccc(C(=O)NC(=S)NCC2CCCO2)cc1 (centres undefined)	14.1µM*	?	?	-2.5%	2.82µM*	16.9µM*
Cc1nc2ccc(C(=O)Nc3ccccc3Cl)cc2s1	/	1.12µM*	?	/	2.51µM*	16.9µM*
COCCSc1nnc(NC(=O)C(C)(C)C)s1	/	?	17.4%	-1.5%	?	15.1µM*
Cc1ncsc1C(=O)Nc1nc2c(s1)CC(C)CC2 (centres undefined)	12.6µM*	?	2.06µM*	?	1.78µM*	2.13µM*
Cn1nnnc1SCc1nc2ccccc2s1	?	?	13.5%	-8.0%	20.3%	?
CC(=O)c1cccc(NC(=O)c2cc(-c3ccc(C)cc3)on2)c1	?	?	4.61µM*	0.2%	?	?
N/C(=N\OC(=O)N1CCOCC1)c1ccc(Cl)cc1	-82.3%	?	6.1%	-10.9%	20.8%	?
Cc1cc(NC(=O)c2nn(C)c(C)c2Br)no1	/	2.82µM*	?	/	?	?
CCOC(=O)CNc1c(-c2ccccc2)nc2ccc(Cl)cn12	-0.4%	22.7%	9.0%	-26.7%	27.6%	9.53µM*
Cc1ccc(N2CC(NC(=O)c3ccc4c(c3)OCO4)CC2=O)cc1 (centres undefined)	/	/	/	/	/	-1.8%
CC(=O)Nc1nc2ccc(NC(=O)c3ccco3)cc2s1	28.2%	?	?	-5.7%	21.3%	?
COc1ccc(NC(=O)c2ccc(C)cc2)cc1	/	0.447µM*	2.06µM*	/	0.398µM*	2.69µM*
CN(C)C(CNC(=O)c1ccc(C2SCCS2)cc1)c1ccccc1 (centres undefined)	/	12.4%	16.5%	/	21.7%	16.9µM*
